Data taken from PubChem BioAssay (NCI).
“And” between values parts separate entries of the source, which are not always exact repeats. Equal entries are not always repeated. The panel holds about 83,000 compounds, 20% with a hit somewhere; the sample as a whole holds those more often.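 Results are percent growth after 48 hours of single-concentration exposure. 100 means growth as in untreated cells, lower positive values show inhibition; negative values down to -100 show cell death.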 Some compounds were tested as several samples or in several runs, with calls that do not always agree. The source made the active and inactive calls. Rule for the calls: active = growth percent below 10; inactive = the rest.

Legend:
Assay in all cases: NCI-60 one-dose screen, 48 h (100 = growth as untreated, 0 = no growth, -100 = all killed)
Conditions in all cases: 10 µM unless noted
HCT-15 colon = system: HCT-15 colon
HT29 colon = system: HT29 colon
SNB-19 CNS = system: SNB-19 CNS
U251 CNS = system: U251 CNS
PC-3 prostate = system: PC-3 prostate
SK-MEL-5 melanoma = system: SK-MEL-5 melanoma
UACC-62 melanoma = system: UACC-62 melanoma
LOX IMVI melanoma = system: LOX IMVI melanoma
SK-MEL-28 melanoma = system: SK-MEL-28 melanoma
SNB-75 CNS = system: SNB-75 CNS

SMILES: CCC(=O)C(CC)c1cccc(OC)c1 (stereo not drawn)
- growth (HCT-15 colon): 103% (inactive)
- growth (HT29 colon): 103% (inactive)
- growth (SNB-19 CNS): 111% (inactive)
- growth (U251 CNS): 99.4% (inactive)
- growth (PC-3 prostate): 98.8% (inactive)
- growth (SK-MEL-5 melanoma): 101% (inactive)
- growth (UACC-62 melanoma): 108% (inactive)
- growth (LOX IMVI melanoma): 100% (inactive)
- growth (SK-MEL-28 melanoma): 106% (inactive)

SMILES: NC(=O)C1CC2C=CC1C2 (stereo not drawn)
- growth (HCT-15 colon): 107% (inactive) and 106% (inactive)
- growth (HT29 colon): 107% (inactive) and 114% (inactive)
- growth (SNB-19 CNS): 92.1% (inactive)
- growth (U251 CNS): 98.7% (inactive) and 99.8% (inactive)
- growth (PC-3 prostate): 100% (inactive) and 98.4% (inactive)
- growth (SK-MEL-5 melanoma): 99.9% (inactive) and 109% (inactive)
- growth (UACC-62 melanoma): 102% (inactive) and 94.3% (inactive)
- growth (LOX IMVI melanoma): 90.1% (inactive) and 94.2% (inactive)
- growth (SK-MEL-28 melanoma): 104% (inactive) and 101% (inactive)

SMILES: Cc1ncsc1CCO
- growth (HCT-15 colon): 111% (inactive) and 106% (inactive)
- growth (HT29 colon): 101% (inactive) and 95.6% (inactive)
- growth (SNB-19 CNS): 108% (inactive) and 103% (inactive)
- growth (U251 CNS): 99.6% (inactive) and 99.8% (inactive)
- growth (PC-3 prostate): 103% (inactive) and 98.3% (inactive)
- growth (SK-MEL-5 melanoma): 109% (inactive) and 98.2% (inactive)
- growth (UACC-62 melanoma): 111% (inactive) and 95.5% (inactive)
- growth (LOX IMVI melanoma): 97.6% (inactive) and 103% (inactive)
- growth (SK-MEL-28 melanoma): 116% (inactive) and 104% (inactive)

SMILES: Nc1cc(-c2cccc(OC(F)(F)F)c2)nc2ccc(N3CCCC3)cc12
- growth (HCT-15 colon): 7.95% (active) and 7.96% (active) and 7.69% (active)
- growth (HT29 colon): 1.32% (active) and 5.14% (active) and -8.94% (active)
- growth (SNB-19 CNS): 31% (inactive) and 30.5% (inactive) and 23% (inactive)
- growth (U251 CNS): -3.82% (active) and 5.25% (active) and 1.38% (active)
- growth (PC-3 prostate): 20.5% (inactive) and 22.2% (inactive) and 18.3% (inactive)
- growth (SK-MEL-5 melanoma): -41.1% (active) and -39.4% (active) and -14.8% (active)
- growth (UACC-62 melanoma): 8.8% (active) and 27.2% (inactive) and 38.7% (inactive)
- growth (LOX IMVI melanoma): 2.06% (active) and 12.6% (inactive) and 20.4% (inactive)
- growth (SK-MEL-28 melanoma): -57.4% (active) and 37.1% (inactive) and 52.9% (inactive)

SMILES: COC(=O)[C@H]1CCCN1C(=O)C1CCCN1C(=O)[C@@H](Cc1ccccc1)NC(=S)Nc1cc(C(F)(F)F)cc(C(F)(F)F)c1 (stereo partly drawn)
- growth (HCT-15 colon): 95.8% (inactive) and 75.5% (inactive)
- growth (HT29 colon): 111% (inactive) and 72.6% (inactive)
- growth (SNB-75 CNS): 85.4% (inactive) and 73.3% (inactive)
- growth (SNB-19 CNS): 92.1% (inactive) and 86.7% (inactive)
- growth (U251 CNS): 98.8% (inactive) and 77% (inactive)
- growth (PC-3 prostate): 101% (inactive) and 53.3% (inactive)
- growth (SK-MEL-5 melanoma): 100% (inactive) and 88.2% (inactive)
- growth (LOX IMVI melanoma): 103% (inactive) and 88.1% (inactive)
- growth (SK-MEL-28 melanoma): 109% (inactive) and 99.4% (inactive)

SMILES: NC(=S)NS(=O)(=O)c1ccc(N)cc1
- growth (HCT-15 colon): 96.8% (inactive)
- growth (HT29 colon): 109% (inactive)
- growth (SNB-75 CNS): 93% (inactive)
- growth (SNB-19 CNS): 113% (inactive)
- growth (PC-3 prostate): 102% (inactive)
- growth (SK-MEL-5 melanoma): 101% (inactive)
- growth (UACC-62 melanoma): 119% (inactive)
- growth (LOX IMVI melanoma): 105% (inactive)

SMILES: COC(=O)c1nc(N)nc(C(=O)OC)c1C(=O)c1ccc(OC)cc1
- growth (HCT-15 colon): 107% (inactive) and 42% (inactive)
- growth (HT29 colon): 113% (inactive) and 68.2% (inactive)
- growth (SNB-75 CNS): 95.2% (inactive) and 76% (inactive)
- growth (SNB-19 CNS): 98.1% (inactive) and 69.9% (inactive)
- growth (U251 CNS): 106% (inactive) and 49.6% (inactive)
- growth (PC-3 prostate): 99% (inactive) and 46% (inactive)
- growth (SK-MEL-5 melanoma): 104% (inactive) and 57.4% (inactive)
- growth (LOX IMVI melanoma): 97.7% (inactive) and 52.8% (inactive)
- growth (SK-MEL-28 melanoma): 116% (inactive) and 69% (inactive)

SMILES: CCC(C)C1(C2CCCC2)NC(=O)NC1=O (stereo not drawn)
- growth (HCT-15 colon): 107% (inactive) and 102% (inactive)
- growth (HT29 colon): 97.3% (inactive) and 108% (inactive)
- growth (SNB-75 CNS): 94.5% (inactive) and 103% (inactive)
- growth (SNB-19 CNS): 98.8% (inactive) and 99.7% (inactive)
- growth (U251 CNS): 105% (inactive) and 108% (inactive)
- growth (PC-3 prostate): 102% (inactive) and 95.2% (inactive)
- growth (UACC-62 melanoma): 95.5% (inactive) and 96.8% (inactive)
- growth (LOX IMVI melanoma): 92.2% (inactive)
- growth (SK-MEL-28 melanoma): 109% (inactive) and 108% (inactive)

SMILES: NC(=S)NN=C1CCC(C2CCCCC2)CC1 (stereo not drawn)
- growth (HCT-15 colon): 61.9% (inactive) and 66.1% (inactive)
- growth (HT29 colon): 90% (inactive) and 79.7% (inactive)
- growth (SNB-75 CNS): 76.4% (inactive) and 92.8% (inactive)
- growth (SNB-19 CNS): 96% (inactive) and 102% (inactive)
- growth (U251 CNS): 93.7% (inactive) and 95.1% (inactive)
- growth (PC-3 prostate): 89% (inactive) and 74.1% (inactive)
- growth (SK-MEL-5 melanoma): 87.3% (inactive) and 87.8% (inactive)
- growth (LOX IMVI melanoma): 99.8% (inactive)

SMILES: O=C=NC(c1ccccc1)(c1ccccc1)c1ccccc1
- growth (HCT-15 colon): 102% (inactive)
- growth (HT29 colon): 99.9% (inactive)
- growth (SNB-19 CNS): 107% (inactive)
- growth (U251 CNS): 99.4% (inactive)
- growth (PC-3 prostate): 102% (inactive)
- growth (SK-MEL-5 melanoma): 114% (inactive)
- growth (UACC-62 melanoma): 101% (inactive)
- growth (LOX IMVI melanoma): 102% (inactive)
- growth (SK-MEL-28 melanoma): 114% (inactive)

SMILES: O=C(O)C1(C(=O)O)CCC1.[NH2-].[NH2-].[Pt+2]
- growth (HCT-15 colon): 102% (inactive) and 103% (inactive)
- growth (HT29 colon): 106% (inactive) and 89.3% (inactive)
- growth (SNB-75 CNS): 84.7% (inactive) and 88.6% (inactive)
- growth (SNB-19 CNS): 94.6% (inactive) and 99.2% (inactive)
- growth (U251 CNS): 102% (inactive) and 94.1% (inactive)
- growth (PC-3 prostate): 93.6% (inactive) and 78.5% (inactive)
- growth (SK-MEL-5 melanoma): 101% (inactive) and 94.1% (inactive)
- growth (LOX IMVI melanoma): 95.9% (inactive) and 87.9% (inactive)
- growth (SK-MEL-28 melanoma): 112% (inactive)

SMILES: c1ccc(N(c2ccccc2)c2ccccc2)cc1
- growth (HCT-15 colon): 99.8% (inactive)
- growth (HT29 colon): 97% (inactive)
- growth (SNB-19 CNS): 102% (inactive)
- growth (U251 CNS): 102% (inactive)
- growth (PC-3 prostate): 101% (inactive)
- growth (SK-MEL-5 melanoma): 113% (inactive)
- growth (UACC-62 melanoma): 104% (inactive)
- growth (LOX IMVI melanoma): 94.5% (inactive)

SMILES: Oc1c(Cl)cc(Cl)cc1Sc1cc(Cl)cc(Cl)c1O
- growth (HCT-15 colon): 8.23% (active) and 78.1% (inactive)
- growth (HT29 colon): 66.2% (inactive) and 15.8% (inactive) and 108% (inactive)
- growth (SNB-75 CNS): 97.2% (inactive) and 55.2% (inactive) and 100% (inactive)
- growth (SNB-19 CNS): 43.4% (inactive) and -0.0882% (active) and 74.5% (inactive)
- growth (U251 CNS): 48.8% (inactive) and 8.95% (active) and 71.5% (inactive)
- growth (PC-3 prostate): 10.7% (inactive) and 1.87% (active) and 48% (inactive)
- growth (SK-MEL-5 melanoma): 48% (inactive) and 51% (inactive)
- growth (LOX IMVI melanoma): 80.7% (inactive) and 41.3% (inactive) and 96% (inactive)

SMILES: C/C(=N\NC(=O)c1ccncc1)c1ccccc1O
- growth (HCT-15 colon): 22.8% (inactive) and 23.3% (inactive)
- growth (HT29 colon): 29.7% (inactive) and 29.1% (inactive)
- growth (SNB-75 CNS): 89.5% (inactive) and 50.9% (inactive)
- growth (SNB-19 CNS): 47.8% (inactive) and 46.6% (inactive)
- growth (U251 CNS): 33.8% (inactive) and 33.4% (inactive)
- growth (PC-3 prostate): 44.4% (inactive) and 35.8% (inactive)
- growth (SK-MEL-5 melanoma): 38.7% (inactive) and 50% (inactive)
- growth (LOX IMVI melanoma): 22.5% (inactive) and 10.9% (inactive)
- growth (SK-MEL-28 melanoma): 52.4% (inactive) and 63.1% (inactive)

SMILES: Clc1nc(Oc2ccccc2)nc(-c2cn(-c3ccccc3)c3ccccc23)n1
- growth (HCT-15 colon): 38.5% (inactive)
- growth (HT29 colon): 40.6% (inactive)
- growth (SNB-75 CNS): 105% (inactive)
- growth (U251 CNS): 47.2% (inactive)
- growth (PC-3 prostate): 41.3% (inactive)
- growth (SK-MEL-5 melanoma): 102% (inactive)
- growth (UACC-62 melanoma): 80.7% (inactive)
- growth (LOX IMVI melanoma): 10.7% (inactive)
- growth (SK-MEL-28 melanoma): -18.3% (active)

SMILES: O=[N+]([O-])c1ccc(N/N=C\c2cc(Br)ccc2O)nc1
- growth (HCT-15 colon): 21.6% (inactive) and 31.2% (inactive)
- growth (HT29 colon): 27.8% (inactive)
- growth (SNB-19 CNS): 29.2% (inactive) and 28.4% (inactive)
- growth (U251 CNS): 16.6% (inactive) and 5.3% (active)
- growth (PC-3 prostate): 25.8% (inactive)
- growth (SK-MEL-5 melanoma): -3.76% (active) and -35.9% (active)
- growth (UACC-62 melanoma): 1.29% (active) and -17.2% (active)
- growth (LOX IMVI melanoma): 10.5% (inactive) and -18.4% (active)
- growth (SK-MEL-28 melanoma): 37.9% (inactive) and 34.1% (inactive)

SMILES: CCC(O)c1ccccc1 (stereo not drawn)
- growth (HCT-15 colon): 113% (inactive) and 105% (inactive)
- growth (HT29 colon): 104% (inactive) and 105% (inactive)
- growth (SNB-75 CNS): 88% (inactive) and 97.5% (inactive)
- growth (SNB-19 CNS): 110% (inactive) and 103% (inactive)
- growth (U251 CNS): 102% (inactive)
- growth (PC-3 prostate): 116% (inactive) and 102% (inactive)
- growth (SK-MEL-5 melanoma): 107% (inactive) and 95.3% (inactive)
- growth (LOX IMVI melanoma): 104% (inactive) and 108% (inactive)
- growth (SK-MEL-28 melanoma): 75.7% (inactive) and 98.6% (inactive)

SMILES: O=S(=O)(Nc1ccccc1)C1CCCCC1
- growth (HCT-15 colon): 109% (inactive) and 102% (inactive)
- growth (HT29 colon): 99.1% (inactive) and 99.6% (inactive)
- growth (SNB-19 CNS): 101% (inactive) and 107% (inactive)
- growth (U251 CNS): 109% (inactive) and 102% (inactive)
- growth (PC-3 prostate): 92.6% (inactive) and 105% (inactive)
- growth (SK-MEL-5 melanoma): 110% (inactive)
- growth (UACC-62 melanoma): 92.6% (inactive) and 105% (inactive)
- growth (LOX IMVI melanoma): 109% (inactive) and 95.5% (inactive)
- growth (SK-MEL-28 melanoma): 110% (inactive) and 108% (inactive)
